Data on 45 molecules can be found in article PMC4336329 (PLoS ONE, 2015).

Out of some 310,000 compounds screened, about 14,000 (4.5%) showed an effect of 50% or more. The effect is printed as a negative number. Many of the other results were omitted from the sample, so strong results are more common in it than they were.
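Note: peak tail current of the secondary pulse compared with the same well before compound.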

Sequence of human ether-à-go-go-related gene (hERG) potassium channel (Q12809 whole entry, looked up): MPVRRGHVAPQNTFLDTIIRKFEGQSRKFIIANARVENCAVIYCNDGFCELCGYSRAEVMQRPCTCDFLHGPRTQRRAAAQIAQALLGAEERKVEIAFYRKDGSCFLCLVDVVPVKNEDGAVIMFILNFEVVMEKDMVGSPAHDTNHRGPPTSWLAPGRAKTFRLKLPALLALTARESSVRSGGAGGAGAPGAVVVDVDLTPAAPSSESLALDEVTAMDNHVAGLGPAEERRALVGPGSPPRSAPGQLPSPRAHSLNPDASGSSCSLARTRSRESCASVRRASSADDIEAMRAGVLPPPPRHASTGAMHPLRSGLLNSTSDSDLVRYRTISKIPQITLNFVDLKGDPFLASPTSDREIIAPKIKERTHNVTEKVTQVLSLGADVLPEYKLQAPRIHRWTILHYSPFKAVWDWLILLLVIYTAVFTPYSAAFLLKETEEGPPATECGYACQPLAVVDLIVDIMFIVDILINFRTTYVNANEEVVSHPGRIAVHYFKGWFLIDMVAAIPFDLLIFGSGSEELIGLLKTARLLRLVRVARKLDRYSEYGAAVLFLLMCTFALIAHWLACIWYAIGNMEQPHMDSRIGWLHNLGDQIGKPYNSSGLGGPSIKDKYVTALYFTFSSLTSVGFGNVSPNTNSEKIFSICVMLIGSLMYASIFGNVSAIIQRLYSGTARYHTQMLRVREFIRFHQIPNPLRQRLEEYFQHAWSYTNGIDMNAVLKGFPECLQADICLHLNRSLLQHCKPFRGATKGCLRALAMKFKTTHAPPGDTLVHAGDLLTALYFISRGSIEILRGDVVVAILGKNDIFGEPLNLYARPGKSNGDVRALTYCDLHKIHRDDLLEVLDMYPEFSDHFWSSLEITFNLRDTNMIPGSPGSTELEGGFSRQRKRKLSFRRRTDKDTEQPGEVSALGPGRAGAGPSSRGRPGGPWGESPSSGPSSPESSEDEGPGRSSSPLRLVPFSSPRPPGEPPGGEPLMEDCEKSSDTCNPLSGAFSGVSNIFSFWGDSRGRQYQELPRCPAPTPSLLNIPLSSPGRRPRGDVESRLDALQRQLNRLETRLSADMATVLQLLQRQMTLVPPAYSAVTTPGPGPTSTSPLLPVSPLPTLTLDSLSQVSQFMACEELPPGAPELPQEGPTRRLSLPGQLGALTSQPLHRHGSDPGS

The assay concerns the target human ether-à-go-go-related gene (hERG) potassium channel (human, UniProt Q12809). The assay is described as follows: primary screen, population patch clamp on CHO cells stably expressing hERG; higher = less effect of the substance.
For the molecule `CCN(CC)CCC(=O)N1c2ccccc2CCc2ccc(NC(=O)OC)cc21.Cl`, the “hERG current change (%, negative = inhibition) at 10uM” value stood at -8.57%.

In the case of `Cc1cccc(CN2CCc3c([nH]c4ccccc34)C2)c1`, the “hERG current change (%, negative = inhibition) at 10uM” value was -33.4%.

Regarding `O=C(NCc1ccccc1)C1Cc2ccccc2CN1C(=O)c1ccco1` (stereo not drawn), the “hERG current change (%, negative = inhibition) at 10uM” value is -12.2%. For `COc1ccccc1C1CCN(Cc2c(C)[nH]c3ccccc23)CC1`, the “hERG current change (%, negative = inhibition) at 10uM” value is reported as -64.4%. For the molecule `COC(=O)c1cc(OC)c(OC)cc1NC(=O)Cc1cccs1`, the “hERG current change (%, negative = inhibition) at 10uM” value is 0.709%. The figure for `COc1ccc(OC)c(S(=O)(=O)n2nnc3cc(Cl)ccc32)c1` is 4.31%. Consider `CC(=O)N1CCN(c2cc(N3CCCC3)c(F)cc2[N+](=O)[O-])CC1`, for which the “hERG current change (%, negative = inhibition) at 10uM” value turned out to be 5.05%. For the molecule `COc1ccc(C(=O)NCCCSC)cc1OC1CCN(C(C)C)CC1`, the “hERG current change (%, negative = inhibition) at 10uM” value is given as -11.8%. For `Cc1nonc1OCCN1CCN(c2ccccc2[N+](=O)[O-])CC1.Cl`, the “hERG current change (%, negative = inhibition) at 10uM” value was -37.2%. The figure for `CCOc1ccc(C(=O)Nc2ccc(N3CCN(C)CC3)cc2)cc1` is -50.2%; for `Cc1nc(COc2ccc(C(=O)Nc3ccccc3N3CCOCC3)cc2)cs1` it is -49.1%; for `CC1CCCN(CCC(=O)Nc2ccccc2)C1.Cl` (stereo not drawn) it is 12.2%. As to `COc1ccc(CCN2C(=O)C3C4CC(C5C(C(=O)NN)=NOC45)C3C2=O)cc1OC` (stereo not drawn), the “hERG current change (%, negative = inhibition) at 10uM” value is listed as 7.3%. The figure for `CN(C)CCCNC(=O)c1cc2sc3ccccc3c2s1.Cl` is -64.7%; for `CCOc1ccccc1NC(=O)c1sc2nc(C)nc(N3CCOCC3)c2c1C` it is -14.4%; for `Cc1ccc(S(=O)(=O)Nc2ccc(N3CCOCC3)cc2)cc1C` it is 2.95%. For `C=C(C)Cn1c(-c2ccccc2)nc2ccccc21`, the “hERG current change (%, negative = inhibition) at 10uM” value is -64.9%. Regarding `Cc1noc(/C=C/c2ccccc2F)c1S(=O)(=O)N1CCC(C(=O)N2CCN(C)CC2)CC1`, the “hERG current change (%, negative = inhibition) at 10uM” value is given as -19.5%. Turning to `CN(C)CCN(C(=O)c1ccc2c(c1)OCCO2)c1nc2c(Cl)cccc2s1.Cl`, the “hERG current change (%, negative = inhibition) at 10uM” value was -59.3%. For the molecule `Cc1cc(Nc2ccc([N+](=O)[O-])cc2)c2ccccc2n1`, the “hERG current change (%, negative = inhibition) at 10uM” value was -20%. `O=c1[nH]c2ccccc2nc1CCc1ccccc1`: the “hERG current change (%, negative = inhibition) at 10uM” value worked out at 35.5%.

On to `O=C1CN(c2ccc(Cl)cc2)C2(CCCCC2)S1`, for which the “hERG current change (%, negative = inhibition) at 10uM” value is on record as 4.49%.

Consider `CN(C)CCCNC(=O)c1cc(C(=O)c2ccccc2F)c[nH]1`, for which the “hERG current change (%, negative = inhibition) at 10uM” value was 1.23%. For `CC(=O)N1CCC(C(=O)NCCOc2ccc(C)cc2)CC1`, the “hERG current change (%, negative = inhibition) at 10uM” value is 7.67%. Take `CC(=O)N1CCN(C(=O)COc2ccc3oc4c(c3c2)CCCC4)CC1`: the “hERG current change (%, negative = inhibition) at 10uM” value is listed as -25.4%. As for `C[C@@H](NC(=O)c1nc[nH]c1C(=O)NCc1ccc(CNC(=O)OC(C)(C)C)cc1)c1ccccc1`, the figure is 6.47%; as for `CCCCC(CC)C(=O)Nc1ccccc1C#N` (stereo not drawn), -4.83%. Regarding `CC1CCC2(CC1)NC(=O)N(CC(=O)NCc1ccc(F)cc1)C2=O` (stereo not drawn), the “hERG current change (%, negative = inhibition) at 10uM” value is -21.2%. As for `NS(=O)(=O)c1ccc(NC(=O)/C=C/c2ccccc2Cl)cc1`, the figure is 9.54%; as for `CN(C)CCN(C(=O)c1cccc(Cl)c1)c1nc2c(Cl)cccc2s1.Cl`, -52.6%; as for `Cc1cccc(-n2c(SCC(=O)Nc3nonc3C)nnc2-c2ccoc2C)c1`, -78.9%.

Consider `CCN1CCN(CCCCOc2ccccc2F)CC1.O=C(O)C(=O)O`, for which the “hERG current change (%, negative = inhibition) at 10uM” value is listed as -9.65%. With `Cc1ccc(S(=O)(=O)N2CCn3cccc3C2C)cc1` (stereo not drawn), the “hERG current change (%, negative = inhibition) at 10uM” value stood at -22.7%.

With `Cc1ccccc1NC(=O)c1ccc(-n2cncn2)nc1`, the “hERG current change (%, negative = inhibition) at 10uM” value is given as -14.1%. Take `C/C(=N\Nc1ccccc1)c1c(O)n(Cc2ccccc2)c(=O)[nH]c1=O`: the “hERG current change (%, negative = inhibition) at 10uM” value is 8.42%. On to `COc1cccc(CN2CCN(C3CCN(c4ccccc4C)CC3)CC2CCO)c1` (stereo not drawn), for which the “hERG current change (%, negative = inhibition) at 10uM” value is listed as -66.2%. With `CCN(CC)S(=O)(=O)c1cccc(C(=O)Nc2cccnc2)c1`, the “hERG current change (%, negative = inhibition) at 10uM” value amounted to -17.7%. As for `CC(=O)c1ccc(NC(=S)N2CCN(C(=S)Nc3ccc(C(C)=O)cc3)C(C)C2)cc1` (stereo not drawn), the figure is 20.6%. As for `Cc1c(Br)c(=O)oc2c(Br)c(O)ccc12`, the “hERG current change (%, negative = inhibition) at 10uM” value was 19.9%. In the case of `Cc1nnc(OCc2nc3ccccc3n2C)c2ccccc12`, the “hERG current change (%, negative = inhibition) at 10uM” value was -27.4%. The figure for `COc1ccc(/C=N/NC(=O)CCC(=O)Nc2ccc(Br)cc2)c(OC)c1` is 5.6%; for `O=C(c1ccco1)N(Cc1ccc(Cl)cc1)C1CCS(=O)(=O)C1` (stereo not drawn) it is -11.6%; for `CC1CCN(C(=O)CSc2nc(=O)n3ccccc3n2)CC1` it is 8.67%. As for `CC1CN(c2ccnc3cc(Cl)ccc23)CC(C)O1` (stereo not drawn), the “hERG current change (%, negative = inhibition) at 10uM” value is given as -39.7%. `CCOC(=O)N1CCC(NC(=O)c2cc3cc4cc(OC)ccc4nc3o2)CC1`: the “hERG current change (%, negative = inhibition) at 10uM” value is reported as -16.2%.
